# From PubChem BioAssay AID1508602 (The Scripps Research Institute Molecular Screening Center, 2020)
# “And” between values parts separate entries of the source, which are not always exact repeats. Identical values can stand only once. Among all 650,000 compounds or so, about 6,800 (1%) were called active. Shown is part of a subset that was picked to be rich in actives. Values without a mark were called inactive. No stated cut-off is given here; in the data, active means activation above about 4.9%; inactive means the rest.
# Target: G-protein coupled receptor 151 (Homo sapiens) (UniProt Q8TDV0)
# Sequence (Q8TDV0 whole entry, looked up): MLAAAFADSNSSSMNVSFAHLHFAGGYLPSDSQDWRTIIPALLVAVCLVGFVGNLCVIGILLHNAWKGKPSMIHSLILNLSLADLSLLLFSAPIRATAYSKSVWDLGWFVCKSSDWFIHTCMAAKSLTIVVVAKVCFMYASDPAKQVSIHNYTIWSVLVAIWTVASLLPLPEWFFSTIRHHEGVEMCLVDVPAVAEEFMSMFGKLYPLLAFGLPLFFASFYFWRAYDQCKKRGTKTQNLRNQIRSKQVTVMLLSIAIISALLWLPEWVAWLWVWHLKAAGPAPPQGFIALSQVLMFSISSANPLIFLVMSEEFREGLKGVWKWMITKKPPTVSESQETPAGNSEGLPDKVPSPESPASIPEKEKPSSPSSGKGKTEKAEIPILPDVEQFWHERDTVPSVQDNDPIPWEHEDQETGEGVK
# Test: activators of human GPR151, primary screen, cell-based, PathHunter beta-arrestin, luminescence (AID 1508602);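 further: 0% = median of compound wells and 100% = cells with positive control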
# Details: PathHunter beta-arrestin GPR151 cells, at 11.2 µM, hits give high values
row,SMILES,activation
1,COc1ccc(NC(=S)NCc2cc(C)n(C)n2)cc1OC,2.25%
2,CC(C)C[C@H]1NC(=O)[C@@H]2C[C@H](NCc3ccccc3)CN2C1=O,2.09%
3,Cc1c(CN2CCCC(N3CCC(CO)CC3)C2)c(=O)n(-c2ccccc2)n1C (stereo not drawn),-1.54%
4,Cc1ccc(N2C(=O)C3C4c5ccccc5C(CO)(c5ccccc54)C3C2=O)cc1 (stereo not drawn),-0.914%
5,O=[N+]([O-])c1ccc(-n2c(-c3ccccc3)nnc2-c2ccccc2)cc1,-0.192%
6,CCCc1cc(=O)[nH]c(Nc2cccc(O)c2)n1,0.777%
7,CC12CCC(C(=O)Nc3ncc(Cl)cc3Cl)(CC1=O)C2(C)C (stereo not drawn),5.35% (active)
8,Cc1cccc(Nc2nnc(SCC(=O)N3CCCC3=O)s2)c1C,-1.1%
9,CSC1=C(C#N)C(c2ccc(Cl)cc2Cl)CC(=O)N1 (stereo not drawn),-1.96%
10,Cc1ccccc1-n1nc2c(c1NC(=O)C1CC1)CSC2,1.82%
11,CC(C)(C)c1cnnn1-c1ccc(C(=O)/C=C\c2ccco2)cc1,0.0135%
12,CCN(CC)C(=O)C1CCCN(c2nc(NCc3cccc(C(F)(F)F)c3)c3cc(OC)c(OC)cc3n2)C1 (stereo not drawn),-0.297%
13,CN(C)c1ccc(C=NCC(O)CN=Cc2ccc(N(C)C)cc2)cc1 (stereo not drawn),0.679%
14,Cc1ccc(C)c(NC(=O)CN(c2cccc(C)c2C)S(C)(=O)=O)c1,0.883%
15,COc1cc2nc(-c3ccc4c(c3)C(=O)N(CCC(C)C)C4=O)oc(=O)c2cc1OC,5.83% (active)
16,CCOc1nn(CC)cc1-c1nnc(SCC(=O)NC)n1C,1.61%
17,O=C(/C=C/c1cccc([N+](=O)[O-])c1)Nn1c(-c2cccs2)nc2ccccc2c1=O,1.05%
18,COC(=O)c1c(NC(=O)/C(C#N)=C/c2cccs2)sc2c1CCCC2,-2.04%
19,O=C1CC[C@@H](CN(Cc2ccccn2)Cc2nc(-c3ccc4c(c3)OCO4)no2)N1,-0.5%
20,c1ccc(CSc2ncnc3sc4c(c23)CCCC4)cc1,3.13%
21,Cc1ccc(NC(=O)CCNS(=O)(=O)c2ccc3c(c2)c(=O)n(C)c(=O)n3C)nc1,-0.3%
22,O=C(CSc1ccc(F)cc1)Nc1cccc2ccccc12,7.44% (active)

row,SMILES,activation
1,COc1ccc(NC(=O)C2CCCN2C(=O)Nc2ccccc2)cc1 (stereo not drawn),2.01%
2,Cc1sc(NC(=O)CN(C(=O)c2cccc(F)c2)C2CCCC2)c(C(N)=O)c1C,0.439%
3,Cc1nc([N+](=O)[O-])cn1CC(=O)C12CC3CC(CC(C3)C1)C2,0.332%
4,O=C(Nc1nc2ccccc2[nH]1)c1cc(Cl)ccc1Cl,-5.18%
5,O=C(C1CCN(S(=O)(=O)Cc2ccccc2)CC1)N1CCCc2ccccc21,8.15% (active)
6,CC(C)c1ccc(Nc2nccn3c(-c4cccc(CO)c4)cnc23)cc1,7.31% (active)
7,COc1ccc(CN2CCOc3ccc(C(C)(O)CN(C)C)cc3C2)c(Cl)c1OC (stereo not drawn),-0.16%
8,O=C(CSc1nnc(NC(=O)CCc2ccccc2)s1)NCc1ccc(F)cc1,-2.57%
9,COc1cc(CN2CCN(CC3CCCCC3)C(CCO)C2)ccc1O (stereo not drawn),-0.725%
10,CCCCNC(=O)C1(c2ccc(OC)cc2)CCOCC1,7.05% (active)
11,CCOC(=O)c1c(NC(=O)C(C)Sc2nnc(CNC(=O)COc3ccccc3)n2-c2cccc(Cl)c2)sc2c1CCC2 (stereo not drawn),-0.72%
12,COC(=O)Cc1ccc(NC(=S)N2CCC(C(N)=O)CC2)cc1,-0.283%
13,O=C(Nc1ccc(-c2nnc3n2CCCCC3)cc1)c1ccc(Br)o1,-0.517%
14,CC(=O)Nc1ccc(NC(=O)c2ccc3nc(Br)sc3c2)cc1,6.16% (active)
15,CCN1CCN(Cc2cc([N+](=O)[O-])ccc2O)CC1,-0.921%
16,Cc1cccn2c(=O)c3cc(C(=O)NC4CCCCC4)c(=N)n(C4CCCCC4)c3nc12,5.92% (active)
17,Fc1ccccc1OCCSc1nc2ccccc2o1,4.92% (active)
18,CCOC(=O)NCCCN1CCN(c2ccccc2)CC1,1.63%
19,CCOC(=O)Cc1csc(NC(=O)c2ccc(NC(=O)CC)cc2)n1,-0.289%
20,N#Cc1c(-c2ccc(F)cc2)cc(-c2ccccc2)nc1SCCOc1ccccc1,-0.0587%
21,CCc1nc2ccccc2c2nn(CC(=O)NCCc3ccc(OC)c(OC)c3)c(=O)n12,0.488%
22,O=C1CN(CC(=O)Nc2c(Cl)cc(Cl)cc2Cl)CCN1,0.357%

row,SMILES,activation
1,O=C(NC1CC1)c1ccc(-c2cccc(C(=O)NCc3ccccc3)n2)cc1,-1.55%
2,CCOc1cc(C2C3=C(CCCC3=O)NC3=C2C(=O)CCC3)ccc1OCc1ccc(F)cc1,-0.184%
3,CCOc1ccc(C(c2sc3nc(C)nn3c2O)N2CCCC2)cc1OC (stereo not drawn),0.827%
4,CCN1CCN(C(=O)C(C)Oc2ccc(Cl)cc2Cl)CC1 (stereo not drawn),-0.795%
5,Cc1[nH][nH]c(=O)c1C(c1ccc(-c2ccc(F)cc2[N+](=O)[O-])o1)c1c(C)[nH][nH]c1=O,6.05% (active)
6,Cc1ccc(NCC(=O)N/N=C\c2ccc(I)o2)cc1,5.65% (active)
7,COc1ccc(Cl)cc1NC(=O)C1c2cc(OC)c(OC)cc2C(=O)N(C)C1c1ccc(OC)c(OC)c1 (stereo not drawn),4.36%
8,CC(C)(C)NC(=O)Cc1coc2ccc3ccccc3c12,5.9% (active)
9,O=C1NCCN(Cc2ccc(F)c(F)c2)C1CC(=O)N1CCCC1 (stereo not drawn),-0.422%
10,O=C(Cn1c(=O)n(Cc2ccccc2)c(=O)c2ccccc21)c1ccccc1,5.03% (active)
11,Cc1ccc(N=Cc2c(O)[nH]c(=S)[nH]c2=O)cc1C,0.392%
12,O=C(CCc1ccccc1)Nc1cccc(C(=O)N2CCOCC2)c1,11.5% (active)
13,N#CCCN1c2ccccc2Sc2ccc(C(F)(F)F)cc21,1.1%
14,Cc1ccccc1-n1c(C)cn2c3c(=O)n(CC(N)=O)c(=O)n(C)c3nc12,0.26%
15,COc1ccc(-c2c(C)nn3c(NCCN(C)C)cc(C)nc23)cc1,0.306%
16,COc1cc(OC)c(OC)cc1/C=N/N=C1\NC(=O)C(CC(=O)O)S1 (stereo not drawn),0.825%
17,NC(=O)c1ccccc1NS(=O)(=O)c1cc(C(=O)O)c(Cl)cc1Cl,1.03%
18,CCOC(=O)CNC(=O)c1sc2ncn(CC(=O)Nc3ccc(C(C)C)cc3)c(=O)c2c1C,-1.34% and -1.19%
19,COc1ccccc1NC(=O)C1CC12CCN(Cc1cccc(OCCO)c1)CC2 (stereo not drawn),-0.488%
20,COc1ccc(N2C(=O)C(=O)/C(=C(/O)c3ccccc3)C2c2ccc(Cl)cc2)cc1 (stereo not drawn),-0.225%
21,CCC(CC)C(=O)Nc1ccc(S(=O)(=O)Nc2ncccn2)cc1,-0.125%
22,CC/C(=N\N=C1/NC(=O)C(CC(=O)O)S1)c1ccc(C)cc1 (stereo not drawn),-1.1%

row,SMILES,activation
1,CCC(=O)Nc1cc(-c2ccco2)nn1-c1nc(CC)cc(=O)[nH]1,-0.772%
2,Cc1ccc(N2NC3(CCCCC3)NC2=S)cc1C,1.89%
3,O=C(NNS(=O)(=O)c1ccc2ccccc2c1)Nc1ccc(F)cc1F,-1.26%
4,CC(C)=CCC/C(C)=C/C=N/Nc1ccc(S(N)(=O)=O)cc1[N+](=O)[O-],1%
5,COC(=O)c1c(NC(=O)c2ccc(Cl)c(Cl)c2)sc2c1CCCC2,0.167%
6,COC(=O)CN1C(=O)c2cccnc2Oc2ccc(C)cc21,-1.68%
7,COc1cccc(C(=O)NC(=S)Nc2ccc(OC)cc2OC)c1,10.4% (active)
8,Cc1ccc(NC(=O)CSc2nnc3sc4ccccc4n23)cc1,-0.639%
9,COc1ccc(N2CCN(C(CNS(=O)(=O)c3c(C)cc(C)cc3C)c3cccnc3)CC2)cc1 (stereo not drawn),0.0567%
10,CCOc1ccc(C2C(C(=O)Nc3ccc(C)c(F)c3)c3ccccc3C(=O)N2CCN2CCOCC2)cc1 (stereo not drawn),-1.65%
11,CN(C)c1ccc(NC(=O)c2ccc([N+](=O)[O-])cc2)c2ccccc12,2.25%
12,O=C(Cc1ccc(Cl)cc1)NCc1nnnn1C1CCCCC1,-1.64%
13,CSc1nc2sccn2c(=O)c1C(=O)NC(C)CO (stereo not drawn),-0.408%
14,CCCCOC(=O)c1ccc(NC(=O)C2C3C=CC(O3)C2C(=O)O)cc1 (stereo not drawn),-1.25%
15,c1cnc(Nc2nc(NCc3cccnc3)c3ncn(C4CCCCC4)c3n2)nc1,-0.529%
16,O=C(NCCc1c[nH]c2ccccc12)c1cccs1,-0.507%
17,COc1cccc(/C=C(/C#N)C(=O)Nc2ccc(F)cc2)c1O,0.228%
18,CC(C)C(=O)NC(C)c1nnc2n1CCN(Cc1cccc3ncccc13)CC2 (stereo not drawn),0.68%
19,COc1ccc(CCNc2cc(C)nc(Nc3cccc(N(C)C)c3)n2)cc1,8.12% (active)
20,COc1cccc(N2C(=O)NC(=O)/C(=C/c3ccc(OC)c(O)c3)C2=O)c1,4.48%
21,Cc1ccccc1NC(=O)CCS(=O)(=O)c1ccc2c(c1)OCC(=O)N2,-0.0759%
22,CC1(c2ccccc2NC(=O)c2ccc([N+](=O)[O-])cc2)CC1,6.15% (active)
